Assay results taken from the supplement of paper PMC11732987, “Enantioselective OTUD7B fragment discovery through chemoproteomics screening and high-throughput optimisation” (Communications Chemistry, 2025).

Key:
Assay in all cases: log2 ratio of Biotin-Ahx-Ub-VS probe labelling (fragment/DMSO); higher = less target engagement (more negative = stronger competition), active = hit call of the paper (q ≤ 0.05, log2 ratio ≤ -1)
Settings in all cases: compound concentration: 200 uM; treatment time: 3 h
USP42 = target: T1, USP42 (UniProt Q9H9J4)
T1 sequence (whole entry): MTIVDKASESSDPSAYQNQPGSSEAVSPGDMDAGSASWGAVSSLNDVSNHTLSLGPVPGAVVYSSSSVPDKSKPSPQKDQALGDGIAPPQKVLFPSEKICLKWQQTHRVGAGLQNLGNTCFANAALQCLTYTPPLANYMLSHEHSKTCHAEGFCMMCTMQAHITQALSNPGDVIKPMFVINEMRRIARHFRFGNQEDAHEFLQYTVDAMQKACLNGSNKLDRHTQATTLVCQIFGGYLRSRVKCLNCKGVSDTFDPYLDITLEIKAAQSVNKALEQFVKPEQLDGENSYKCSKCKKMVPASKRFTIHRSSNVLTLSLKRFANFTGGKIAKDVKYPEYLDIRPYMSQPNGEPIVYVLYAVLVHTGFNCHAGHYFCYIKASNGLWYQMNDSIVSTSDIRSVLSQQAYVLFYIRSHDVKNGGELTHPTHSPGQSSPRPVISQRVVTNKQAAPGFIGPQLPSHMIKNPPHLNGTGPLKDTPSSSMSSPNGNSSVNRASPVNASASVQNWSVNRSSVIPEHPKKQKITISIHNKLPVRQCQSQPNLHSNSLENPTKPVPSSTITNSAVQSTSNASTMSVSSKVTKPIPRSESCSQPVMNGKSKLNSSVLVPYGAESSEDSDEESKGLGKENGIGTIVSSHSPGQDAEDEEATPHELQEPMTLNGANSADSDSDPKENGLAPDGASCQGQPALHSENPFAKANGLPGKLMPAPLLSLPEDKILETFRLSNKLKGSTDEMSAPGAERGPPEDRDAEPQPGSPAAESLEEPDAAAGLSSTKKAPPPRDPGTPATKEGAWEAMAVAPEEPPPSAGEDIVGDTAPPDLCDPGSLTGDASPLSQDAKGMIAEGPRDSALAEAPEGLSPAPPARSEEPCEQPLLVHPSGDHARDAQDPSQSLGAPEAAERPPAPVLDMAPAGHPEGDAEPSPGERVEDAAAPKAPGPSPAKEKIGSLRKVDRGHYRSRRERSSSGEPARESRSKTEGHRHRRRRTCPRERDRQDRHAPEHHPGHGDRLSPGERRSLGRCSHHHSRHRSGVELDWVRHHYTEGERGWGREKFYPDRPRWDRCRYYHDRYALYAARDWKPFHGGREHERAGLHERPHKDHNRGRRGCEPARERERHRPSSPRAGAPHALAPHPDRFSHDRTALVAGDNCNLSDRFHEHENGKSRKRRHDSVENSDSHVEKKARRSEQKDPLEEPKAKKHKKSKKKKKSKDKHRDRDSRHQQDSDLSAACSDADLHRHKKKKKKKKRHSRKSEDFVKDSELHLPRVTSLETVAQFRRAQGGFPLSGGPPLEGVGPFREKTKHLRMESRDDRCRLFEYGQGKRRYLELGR
Method in brief: (§1)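 Each value is an average log2 ratio of fragment to vehicle, tested by unpaired t-test. The underlying Spectronaut label-free quantities were global-median-normalised, and only proteins with ≥2 unique peptides were included. Triplicate HEK293T lysate samples (495 µg) were exposed to fragment at 200 µM or vehicle for 3 h, then to Biotin-Ahx-Ub-VS at 0.5 µM final for 1 h, before NeutrAvidin enrichment of labelled DUBs, LysC and trypsin digestion, and diaPASEF LC-MS/MS.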

USP46 = USP46 (UniProt P62068)
Method in brief: as §1

USP47 = target: T2, USP47 (UniProt Q96K76)
T2 sequence (whole entry): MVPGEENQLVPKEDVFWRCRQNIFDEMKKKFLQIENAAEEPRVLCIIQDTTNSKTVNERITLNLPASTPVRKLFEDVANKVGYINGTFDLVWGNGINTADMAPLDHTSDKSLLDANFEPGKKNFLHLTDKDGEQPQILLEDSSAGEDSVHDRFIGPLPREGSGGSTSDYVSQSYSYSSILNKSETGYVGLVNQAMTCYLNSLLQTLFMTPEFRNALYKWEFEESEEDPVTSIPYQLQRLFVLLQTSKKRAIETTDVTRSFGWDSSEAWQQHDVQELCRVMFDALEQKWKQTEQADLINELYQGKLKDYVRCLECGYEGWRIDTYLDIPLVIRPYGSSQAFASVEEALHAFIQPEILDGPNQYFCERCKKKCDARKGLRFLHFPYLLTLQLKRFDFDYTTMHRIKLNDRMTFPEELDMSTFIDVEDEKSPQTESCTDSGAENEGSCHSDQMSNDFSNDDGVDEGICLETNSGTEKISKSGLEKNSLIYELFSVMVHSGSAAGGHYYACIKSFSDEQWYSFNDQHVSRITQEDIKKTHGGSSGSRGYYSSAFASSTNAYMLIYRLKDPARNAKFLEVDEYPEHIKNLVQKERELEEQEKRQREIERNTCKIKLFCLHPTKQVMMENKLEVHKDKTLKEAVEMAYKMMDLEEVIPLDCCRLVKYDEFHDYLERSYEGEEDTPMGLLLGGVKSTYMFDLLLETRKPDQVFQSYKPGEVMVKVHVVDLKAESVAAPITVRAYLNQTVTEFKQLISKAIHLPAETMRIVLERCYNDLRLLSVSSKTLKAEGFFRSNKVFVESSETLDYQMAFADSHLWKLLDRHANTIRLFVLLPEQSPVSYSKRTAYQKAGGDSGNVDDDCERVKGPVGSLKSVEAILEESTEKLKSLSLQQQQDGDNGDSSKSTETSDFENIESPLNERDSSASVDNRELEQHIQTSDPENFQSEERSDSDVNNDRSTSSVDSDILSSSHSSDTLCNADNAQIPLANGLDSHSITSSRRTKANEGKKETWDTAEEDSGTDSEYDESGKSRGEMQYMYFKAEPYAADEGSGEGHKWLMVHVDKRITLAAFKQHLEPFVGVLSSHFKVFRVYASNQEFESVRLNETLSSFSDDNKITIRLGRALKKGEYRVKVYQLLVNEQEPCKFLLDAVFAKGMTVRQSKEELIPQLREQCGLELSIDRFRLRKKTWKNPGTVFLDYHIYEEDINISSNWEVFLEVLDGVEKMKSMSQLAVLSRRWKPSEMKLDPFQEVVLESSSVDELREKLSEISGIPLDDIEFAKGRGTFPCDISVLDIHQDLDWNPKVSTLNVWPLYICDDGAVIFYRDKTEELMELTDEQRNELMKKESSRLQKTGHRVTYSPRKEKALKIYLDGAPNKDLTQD
Method in brief: as §1

USP48 = target: T3, USP48 (UniProt Q86UV5)
T3 sequence (whole entry): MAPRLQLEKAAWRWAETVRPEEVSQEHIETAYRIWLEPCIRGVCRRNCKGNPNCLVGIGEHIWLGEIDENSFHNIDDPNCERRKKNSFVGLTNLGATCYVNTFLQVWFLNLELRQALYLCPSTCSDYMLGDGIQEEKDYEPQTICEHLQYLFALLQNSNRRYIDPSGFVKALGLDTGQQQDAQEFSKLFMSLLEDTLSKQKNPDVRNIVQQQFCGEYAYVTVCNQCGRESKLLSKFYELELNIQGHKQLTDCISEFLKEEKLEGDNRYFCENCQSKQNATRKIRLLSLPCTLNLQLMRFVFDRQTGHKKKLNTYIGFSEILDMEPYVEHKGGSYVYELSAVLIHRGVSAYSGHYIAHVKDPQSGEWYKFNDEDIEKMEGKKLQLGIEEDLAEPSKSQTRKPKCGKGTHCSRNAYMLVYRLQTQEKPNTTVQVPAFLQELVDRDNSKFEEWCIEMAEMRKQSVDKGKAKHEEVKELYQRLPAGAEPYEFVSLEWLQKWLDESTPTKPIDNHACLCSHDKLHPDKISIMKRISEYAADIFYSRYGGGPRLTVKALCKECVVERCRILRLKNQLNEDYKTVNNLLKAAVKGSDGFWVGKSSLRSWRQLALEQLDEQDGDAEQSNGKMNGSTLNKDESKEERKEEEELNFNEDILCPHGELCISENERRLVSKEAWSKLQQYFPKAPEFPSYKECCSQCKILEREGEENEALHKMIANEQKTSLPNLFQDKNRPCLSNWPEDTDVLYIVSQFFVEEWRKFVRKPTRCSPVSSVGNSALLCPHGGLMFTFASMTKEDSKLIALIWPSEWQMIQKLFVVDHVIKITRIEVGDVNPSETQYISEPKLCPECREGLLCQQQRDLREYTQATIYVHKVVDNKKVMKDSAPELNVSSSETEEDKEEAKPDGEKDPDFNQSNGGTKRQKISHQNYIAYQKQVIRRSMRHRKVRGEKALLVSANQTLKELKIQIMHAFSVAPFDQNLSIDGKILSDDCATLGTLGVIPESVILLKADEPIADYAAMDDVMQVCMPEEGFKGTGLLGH
Method in brief: as §1

USP5 = target: T4, USP5 (UniProt P45974)
T4 sequence (whole entry): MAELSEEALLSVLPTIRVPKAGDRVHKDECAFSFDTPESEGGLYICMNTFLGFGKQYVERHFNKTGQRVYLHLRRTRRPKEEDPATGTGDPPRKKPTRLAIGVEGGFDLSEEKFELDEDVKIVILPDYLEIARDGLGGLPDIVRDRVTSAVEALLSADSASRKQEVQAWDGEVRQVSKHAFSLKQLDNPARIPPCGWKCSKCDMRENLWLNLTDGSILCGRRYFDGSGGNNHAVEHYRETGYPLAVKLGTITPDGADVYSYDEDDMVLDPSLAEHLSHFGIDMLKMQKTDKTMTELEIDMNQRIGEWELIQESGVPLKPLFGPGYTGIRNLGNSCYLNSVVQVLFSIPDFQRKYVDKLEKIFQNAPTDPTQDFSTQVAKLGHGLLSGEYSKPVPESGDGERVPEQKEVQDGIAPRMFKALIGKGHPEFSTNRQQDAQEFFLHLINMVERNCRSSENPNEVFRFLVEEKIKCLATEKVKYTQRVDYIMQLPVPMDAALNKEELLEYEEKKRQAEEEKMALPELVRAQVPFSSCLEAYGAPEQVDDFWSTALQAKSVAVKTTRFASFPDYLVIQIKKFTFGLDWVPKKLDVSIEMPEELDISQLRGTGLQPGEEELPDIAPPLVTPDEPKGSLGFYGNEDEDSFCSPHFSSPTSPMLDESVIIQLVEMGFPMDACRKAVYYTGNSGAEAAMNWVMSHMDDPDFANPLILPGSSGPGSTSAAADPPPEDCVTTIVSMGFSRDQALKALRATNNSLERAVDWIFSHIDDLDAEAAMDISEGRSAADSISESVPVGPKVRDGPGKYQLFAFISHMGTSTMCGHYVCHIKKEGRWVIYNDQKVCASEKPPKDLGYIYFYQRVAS
Method in brief: as §1

USP54 = USP54 (UniProt Q70EL1)
Method in brief: as §1

USP7 = USP7 (UniProt Q93009)
Method in brief: as §1

USP8 = target: T5, USP8 (UniProt P40818)
T5 sequence (whole entry): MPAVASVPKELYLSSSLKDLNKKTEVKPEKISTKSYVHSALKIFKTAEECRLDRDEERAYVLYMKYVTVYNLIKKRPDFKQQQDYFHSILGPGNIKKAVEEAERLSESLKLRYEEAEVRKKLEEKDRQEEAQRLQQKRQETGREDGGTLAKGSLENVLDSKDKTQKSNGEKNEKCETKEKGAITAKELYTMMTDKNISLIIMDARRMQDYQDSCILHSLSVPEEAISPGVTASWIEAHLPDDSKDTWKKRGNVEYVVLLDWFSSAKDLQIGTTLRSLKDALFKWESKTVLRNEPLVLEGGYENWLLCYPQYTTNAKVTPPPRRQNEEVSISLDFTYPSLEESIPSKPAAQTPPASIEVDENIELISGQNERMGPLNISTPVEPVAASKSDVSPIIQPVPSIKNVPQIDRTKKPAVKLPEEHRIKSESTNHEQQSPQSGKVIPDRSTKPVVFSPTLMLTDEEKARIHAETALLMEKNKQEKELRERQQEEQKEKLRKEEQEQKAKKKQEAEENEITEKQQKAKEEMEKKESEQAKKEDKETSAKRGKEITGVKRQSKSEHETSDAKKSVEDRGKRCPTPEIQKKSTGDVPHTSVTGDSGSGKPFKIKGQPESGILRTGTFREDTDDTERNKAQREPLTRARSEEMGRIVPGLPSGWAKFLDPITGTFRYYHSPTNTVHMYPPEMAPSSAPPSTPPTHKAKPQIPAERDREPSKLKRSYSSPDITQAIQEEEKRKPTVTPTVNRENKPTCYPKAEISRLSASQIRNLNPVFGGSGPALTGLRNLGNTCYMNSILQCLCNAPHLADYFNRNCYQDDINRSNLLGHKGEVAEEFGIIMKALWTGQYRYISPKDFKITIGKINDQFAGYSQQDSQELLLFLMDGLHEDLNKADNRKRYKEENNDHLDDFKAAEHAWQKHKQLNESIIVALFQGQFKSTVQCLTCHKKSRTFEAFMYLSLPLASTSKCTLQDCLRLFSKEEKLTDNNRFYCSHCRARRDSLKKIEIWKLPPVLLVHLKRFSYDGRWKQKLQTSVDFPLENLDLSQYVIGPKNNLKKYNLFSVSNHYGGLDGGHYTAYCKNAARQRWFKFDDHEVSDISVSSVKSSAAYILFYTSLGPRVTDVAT
Method in brief: as §1

USP9X = USP9X (UniProt Q93008)
Method in brief: as §1

UniProt O00487 = target: UniProt O00487
Method in brief: as §1

Measured: log2 ratio of Biotin-Ahx-Ub-VS probe labelling

Sequence of USP7 (Q93009 whole entry, looked up): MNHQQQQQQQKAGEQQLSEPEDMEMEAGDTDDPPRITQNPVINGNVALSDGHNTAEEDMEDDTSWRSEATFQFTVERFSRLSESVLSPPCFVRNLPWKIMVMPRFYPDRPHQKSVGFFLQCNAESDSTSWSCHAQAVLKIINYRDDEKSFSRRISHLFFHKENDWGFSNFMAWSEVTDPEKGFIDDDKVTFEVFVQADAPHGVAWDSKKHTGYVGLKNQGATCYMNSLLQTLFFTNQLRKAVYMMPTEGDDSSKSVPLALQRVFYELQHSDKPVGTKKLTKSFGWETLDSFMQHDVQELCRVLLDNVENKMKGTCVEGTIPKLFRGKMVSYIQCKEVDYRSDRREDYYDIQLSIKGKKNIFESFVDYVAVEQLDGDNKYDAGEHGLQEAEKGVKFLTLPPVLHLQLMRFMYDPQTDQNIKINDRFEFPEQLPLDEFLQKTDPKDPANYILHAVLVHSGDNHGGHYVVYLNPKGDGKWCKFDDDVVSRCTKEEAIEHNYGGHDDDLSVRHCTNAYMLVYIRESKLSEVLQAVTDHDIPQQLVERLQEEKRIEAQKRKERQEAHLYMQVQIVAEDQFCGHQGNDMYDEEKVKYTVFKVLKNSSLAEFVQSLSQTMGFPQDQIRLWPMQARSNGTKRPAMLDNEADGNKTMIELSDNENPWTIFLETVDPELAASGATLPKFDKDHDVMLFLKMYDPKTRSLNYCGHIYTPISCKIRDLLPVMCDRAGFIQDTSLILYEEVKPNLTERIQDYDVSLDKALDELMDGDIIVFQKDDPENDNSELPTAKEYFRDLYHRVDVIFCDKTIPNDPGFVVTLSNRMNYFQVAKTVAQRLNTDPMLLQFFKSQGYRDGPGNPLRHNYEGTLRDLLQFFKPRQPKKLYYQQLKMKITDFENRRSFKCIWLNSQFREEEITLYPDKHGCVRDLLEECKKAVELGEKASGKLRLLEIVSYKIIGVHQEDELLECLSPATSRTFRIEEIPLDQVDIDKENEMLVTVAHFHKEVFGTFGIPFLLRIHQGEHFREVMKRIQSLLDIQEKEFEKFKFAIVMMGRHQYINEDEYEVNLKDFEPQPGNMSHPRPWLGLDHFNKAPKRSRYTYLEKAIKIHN
Sequence of UniProt O00487 (O00487 whole entry): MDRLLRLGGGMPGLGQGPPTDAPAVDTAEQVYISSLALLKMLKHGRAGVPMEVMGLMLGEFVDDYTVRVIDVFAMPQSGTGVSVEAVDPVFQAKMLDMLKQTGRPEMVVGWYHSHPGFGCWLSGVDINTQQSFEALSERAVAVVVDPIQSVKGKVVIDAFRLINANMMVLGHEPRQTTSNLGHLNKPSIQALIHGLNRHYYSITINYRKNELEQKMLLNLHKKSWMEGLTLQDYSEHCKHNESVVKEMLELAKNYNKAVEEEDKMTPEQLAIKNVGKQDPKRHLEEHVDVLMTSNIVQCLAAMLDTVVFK
Sequence of USP54 (Q70EL1 whole entry): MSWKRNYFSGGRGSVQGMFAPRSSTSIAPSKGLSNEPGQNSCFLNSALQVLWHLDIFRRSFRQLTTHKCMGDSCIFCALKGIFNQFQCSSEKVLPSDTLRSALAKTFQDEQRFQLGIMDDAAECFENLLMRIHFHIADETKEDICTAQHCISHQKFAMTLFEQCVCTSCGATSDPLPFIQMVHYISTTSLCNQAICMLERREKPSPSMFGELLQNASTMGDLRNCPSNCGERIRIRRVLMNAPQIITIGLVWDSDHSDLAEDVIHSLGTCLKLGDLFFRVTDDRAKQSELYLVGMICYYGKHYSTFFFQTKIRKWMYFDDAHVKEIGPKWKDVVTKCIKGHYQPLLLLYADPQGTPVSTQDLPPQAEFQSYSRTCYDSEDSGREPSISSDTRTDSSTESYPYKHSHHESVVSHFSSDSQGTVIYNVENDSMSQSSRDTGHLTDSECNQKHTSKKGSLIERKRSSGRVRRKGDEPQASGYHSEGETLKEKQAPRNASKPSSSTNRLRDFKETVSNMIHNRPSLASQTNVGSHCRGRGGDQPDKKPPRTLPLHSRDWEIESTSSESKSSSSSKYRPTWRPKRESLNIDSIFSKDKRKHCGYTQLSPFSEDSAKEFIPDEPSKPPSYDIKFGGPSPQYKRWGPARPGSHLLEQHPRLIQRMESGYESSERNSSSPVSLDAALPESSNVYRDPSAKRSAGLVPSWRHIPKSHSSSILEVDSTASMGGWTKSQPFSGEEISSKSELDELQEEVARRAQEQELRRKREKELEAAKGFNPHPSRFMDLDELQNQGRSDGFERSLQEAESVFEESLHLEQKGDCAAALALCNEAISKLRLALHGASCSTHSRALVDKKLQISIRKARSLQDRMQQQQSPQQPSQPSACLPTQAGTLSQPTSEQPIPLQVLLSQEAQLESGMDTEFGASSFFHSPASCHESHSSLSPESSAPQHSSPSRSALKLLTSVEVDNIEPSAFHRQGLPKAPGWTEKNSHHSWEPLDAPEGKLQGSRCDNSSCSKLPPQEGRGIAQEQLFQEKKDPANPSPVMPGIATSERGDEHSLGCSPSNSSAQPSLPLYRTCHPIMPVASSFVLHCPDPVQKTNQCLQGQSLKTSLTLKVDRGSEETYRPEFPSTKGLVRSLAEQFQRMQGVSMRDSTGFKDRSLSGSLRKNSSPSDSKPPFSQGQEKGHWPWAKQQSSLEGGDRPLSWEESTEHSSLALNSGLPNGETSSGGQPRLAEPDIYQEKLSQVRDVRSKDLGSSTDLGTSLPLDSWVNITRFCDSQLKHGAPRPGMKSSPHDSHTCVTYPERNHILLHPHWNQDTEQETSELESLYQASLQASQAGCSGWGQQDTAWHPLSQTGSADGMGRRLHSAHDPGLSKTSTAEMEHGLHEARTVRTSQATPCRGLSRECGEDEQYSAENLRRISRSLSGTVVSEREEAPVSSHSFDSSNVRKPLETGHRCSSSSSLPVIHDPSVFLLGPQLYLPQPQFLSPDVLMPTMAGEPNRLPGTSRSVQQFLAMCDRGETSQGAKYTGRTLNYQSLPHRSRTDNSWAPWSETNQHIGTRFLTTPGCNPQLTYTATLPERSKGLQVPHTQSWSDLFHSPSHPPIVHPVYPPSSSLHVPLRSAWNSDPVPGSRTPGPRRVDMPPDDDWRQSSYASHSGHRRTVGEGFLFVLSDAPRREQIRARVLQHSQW
Sequence of USP46 (P62068 whole entry): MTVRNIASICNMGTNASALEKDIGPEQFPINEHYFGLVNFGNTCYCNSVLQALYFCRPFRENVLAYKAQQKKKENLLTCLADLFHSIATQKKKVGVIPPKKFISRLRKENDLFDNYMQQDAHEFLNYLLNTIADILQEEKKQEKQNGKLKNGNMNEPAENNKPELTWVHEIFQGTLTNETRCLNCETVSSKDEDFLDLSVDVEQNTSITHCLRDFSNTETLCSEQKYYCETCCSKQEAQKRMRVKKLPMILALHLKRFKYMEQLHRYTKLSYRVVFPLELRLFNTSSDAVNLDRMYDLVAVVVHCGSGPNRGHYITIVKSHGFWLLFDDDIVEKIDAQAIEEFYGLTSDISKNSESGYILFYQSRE

Cc1ccn2cc(CNC(=O)CCl)nc2c1.Cl
inactive: USP42 0.192 | USP46 -0.0106 | USP47 -0.5 | USP48 -0.153 | USP5 0.0336 | USP54 0.581 | USP7 -0.341 | USP8 -0.325 | USP9X -0.141 | UniProt O00487 -0.0788
